Compound activity: PubChem BioAssay, National Center for Advancing Translational Sciences (NCATS)
TDP1 cell CPT – growth inhibition of DT40 Tdp1-/-;hTDP1 cells with camptothecin (screen for TDP1 inhibitors). 12% of 420,000 active. Potency, µM (highest dose often 46.2 µM), for inactives: at the highest dose activity change, negative = growth inhibition, usual class: inhibitors. chicken DT40 Tdp1-/-;hTDP1 cells + 20 nM CPT, ATP luminescence, 48 h; further: potency means the concentration at half of the fitted maximal effect; on the % scale 0 is the no-effect control and ±100 the full control effect; nearly all actives have a fitted effect of over 55% in size
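Chicken DT40 Tdp1-/- cells stably complemented with human TDP1 were seeded at 400 cells/well in medium containing 20 nM camptothecin, exposed to pin-transferred compounds, and grown at 37 °C for at least 48 hr. Viability was read as ATP luminescence.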
TGFb SMAD3 inh – inhibitors of TGF-b signaling; HepG2 CAGA-GFP TGF-b/SMAD3 reporter, GFP fluorescence, 18 h; TGF-beta stimulated, 500 pg/mL final; Potency, µM (top dose mostly 46.1 µM), without a hit: at the highest dose activity, negative = inhibition, most hits filed as inhibitors; 1.2% of 410,000 active; further: potency means the concentration at half of the fitted maximal effect; on the % scale 0 is the no-effect control and ±100 the full control effect; nearly all actives have a fitted effect of over 65% in size
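HEPG2 CAGA-GFP cells (1000/well, DMEM with 1% FBS) were pre-incubated 2 h at 37 degrees C, given compound by pin tool, then stimulated with TGF-beta at 500 pg/mL final for 18 h before per-cell GFP fluorescence imaging.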
TDP1 inh – inhibitors of human tyrosyl-DNA phosphodiesterase TDP1 | recombinant TDP1, AlphaScreen DNA substrate cleavage | 0.28% of 350,000 active | AID 485290 | Q9NUW8 | Potency, µM (series often up to 130 µM), for the others: at the top dose activity change, negative = inhibition, usual class: inhibitors; further: potency means the concentration at half of the fitted maximal effect; on the % scale 0 is the no-effect control and ±100 the full control effect; nearly all actives have a fitted effect of over 40% in size
Target sequence (Q9NUW8 whole entry, looked up): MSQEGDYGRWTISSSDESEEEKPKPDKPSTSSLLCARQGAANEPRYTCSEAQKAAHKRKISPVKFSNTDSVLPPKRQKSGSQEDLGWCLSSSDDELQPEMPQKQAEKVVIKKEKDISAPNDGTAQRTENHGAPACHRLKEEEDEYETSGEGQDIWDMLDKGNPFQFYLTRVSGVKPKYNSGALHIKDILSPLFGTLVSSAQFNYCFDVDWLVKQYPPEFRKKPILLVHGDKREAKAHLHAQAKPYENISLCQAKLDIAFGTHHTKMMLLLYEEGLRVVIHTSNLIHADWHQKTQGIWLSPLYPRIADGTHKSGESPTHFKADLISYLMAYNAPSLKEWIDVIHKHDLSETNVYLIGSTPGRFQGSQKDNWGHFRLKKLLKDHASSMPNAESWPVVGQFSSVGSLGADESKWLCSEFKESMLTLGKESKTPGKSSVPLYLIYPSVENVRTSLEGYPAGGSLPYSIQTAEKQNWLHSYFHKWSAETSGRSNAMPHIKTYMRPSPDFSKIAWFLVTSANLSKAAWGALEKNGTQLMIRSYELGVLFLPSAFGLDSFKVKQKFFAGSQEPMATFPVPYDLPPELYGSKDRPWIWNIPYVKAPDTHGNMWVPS
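Compounds were preincubated with Tdp1 (1 nM final) for 15 min at room temperature before substrate (15 nM final) started a 5 min reaction; beads (10 ug/ml final) were then added for 10 min before AlphaScreen detection.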
HepG2 viability – counter-screen for TGF-b inhibitors: cytotoxicity in HepG2 cells. HepG2 CAGA-GFP viability, ATP luminescence, 18 h. Potency, µM (series often up to 46.1 µM), inactives show top-dose activity change, negative = cytotoxicity, hits mostly cytotoxic. 0.76% of 410,000 active. AID 588856; further: potency means the concentration at half of the fitted maximal effect
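HepG2 CAGA-GFP cells (1000/well, DMEM with 1% FBS) received compound, then TGF-beta at 500 pg/mL final, and were incubated 18 hours at 37 degrees C. Viability was read by CellTiter-Glo luminescence. Media-only wells were set as complete cell-killing and DMSO as no toxicity.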
IL-1B inflam inh – inflammasome signaling inhibition, IL-1 beta readout. THP-1 LPS/ATP IL-1B secretion, AlphaLISA, 16 h; active compounds read low. activity change, % at 57.5 µM. 4.7% of 360,000 active; in the data active means activity change below about -50%; inconclusive means mostly about -30% to -49%; further: on the % scale 0 is the no-effect control and ±100 the full control effect
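THP-1 cells pretreated 1 hr with compounds (up to 57.5 uM final), then stimulated with LPS (250 ng/mL final) plus ATP (1.25 mM final); secreted IL-1B measured by AlphaLISA after 16 hr, decreased signal indicating inhibition.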
DT40 TDP1 no CPT – qHTS for Inhibitors of human tyrosyl-DNA phosphodiesterase 1 (TDP1): qHTS in cells in absence of CPT; AID 686978, 2013; 15% of 420,000 active; DT40 Tdp1-/- hTDP1 cells, no CPT, ATP luminescence, 48 h; Potency, µM (doses to about 46.2 µM), inactives show top-dose activity change, negative = growth inhibition, most hits filed as inhibitors; further: potency means the concentration at half of the fitted maximal effect; on the % scale 0 is the no-effect control and ±100 the full control effect; nearly all actives have a fitted effect of over 55% in size
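Camptothecin absent (DMSO only). Human TDP1-complemented DT40 knockout cells, 400 cells/well, 37 °C for minimum 48 hr; ATP measured via CellTiter-Glo, 30 min dark incubation, luminescence.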
An asterisk follows results filed as active; i = inactive; ? = inconclusive; nt = no result shown; [ ] = remark or other dose. Only some compounds are listed: those with a hit (about 19% of all), similar ones and a draw of the others. Unless noted, the call rests on the fitted dose curve; in most records, active means well fitted curve in the direction sought with a large enough effect; inconclusive means small, poorly fitted or top-dose-only effect, or another doubt; inactive means no such curve, though single readings can be large; an effect the other way counts as inactive or inconclusive.

SMILES	TDP1 cell CPT	TGFb SMAD3 inh	TDP1 inh	HepG2 viability	IL-1B inflam inh	DT40 TDP1 no CPT
CN1N=C(N)c2cn(C3OC(COP(=O)(O)O)C(O)C3O)c3ncnc1c23 (centres undefined)	?	0.282µM*	nt	-40.8%	181.2	-27.2%
O=C(CN1C(=O)NC2(CCCc3ccccc32)C1=O)N1CCc2ccccc2C1 (centres undefined)	?	-12.8%	3.1%	-22.0%	-5.1	20.6µM*
c1ccc(C2(CN3CCNC[C@H]3Cc3cccc4ccccc34)CC2)cc1	?	?	nt	-104.6%	-67.5*	?
CC1=NN(Cc2ccccc2)C(=O)/C1=C\c1ccc(N(C)C)cc1	13µM*	-3.3%	9.3%	-23.9%	18.9	?
CN(C(=O)NCc1noc2ccccc12)c1cccc(Cl)c1	-27.5%	-11.3%	-2.6%	-9.2%	nt	-23.6%
CCOCCCNC(=O)CN1C(=O)/C(=C/c2ccccc2)Sc2ccccc21	?	?	0.0%	-29.6%	?	?
CCCCc1ccc(-n2nc3ccc(NC(=O)c4cc5ccccc5o4)cc3n2)cc1	?	?	4.8%[2.28 µM]	-97.8%	nt	10.3µM*
CCOc1ccc(NC(=S)Nc2ccc(OCC)cc2)cc1	5.5%	-16.2%	6.2%	-20.7%	-80.4*	-16.0%
COc1cc(NC(=O)CCS(=O)(=O)c2nc(-c3cccs3)cc(C(F)(F)F)n2)cc(OC)c1OC	4.11µM*	12.6µM*	?	11.2µM*	nt	6.51µM*
Cc1noc2ncnc(Sc3ccccc3Cl)c12	?	?	5.9%	-101.0%	-26.1	?
O=C(O)c1ccccc1OC(=O)C12CC3CC(CC(C3)C1)C2	10.9%	2.2%	0.0%	0.0%	22.9	-1.8%
COc1ccccc1-n1c(-c2ccccc2)c[nH]c1=S	18.4µM*	-8.0%	8.8%	-9.9%	41.1	16.4µM*
CSCCC(NS(=O)(=O)c1ccc(Cl)cc1)C(=O)OCC(=O)NC12CC3CC(CC(C3)C1)C2 (centres undefined)	12.6µM*	?	3.0%	-24.6%	-24.2	?
CS(=O)(=O)Nc1cccc(-c2nc(NCCN3CCOCC3)c3ccccc3n2)c1	-2.8%	nt	10.9%[56.1 µM]	nt	nt	?
N/C(=N\O)c1cn(Cc2ccccc2Cl)c2ccccc12	?	17.5%	nt	-3.2%	-66.0*	?
CCC(C(=O)NC1CCCC1)n1c(C2CCCC2)nc2ccccc21 (centres undefined)	-25.0%	nt	nt	nt	-24.9	?
COCCCNC(=O)CN1C(=O)/C(=C/c2ccccc2)Sc2ccccc21	?	-6.2%	6.2%	-20.4%	-15.3	14.6µM*
Cc1cccc(/C=C/c2onc(C)c2S(=O)(=O)N2CCC(C(=O)NC(C)(C)C)CC2)c1	?	-1.1%	nt	-15.7%	3.2	?
CC(C)(C)n1ncc2c(=O)n(Cc3cccc(-c4cccs4)c3)cnc21	nt	?	nt	-16.9%	nt	nt
Cc1ccccc1OCC(=O)NCC(=O)OCc1ccc2ccccc2c1	?	-2.4%	3.2%	-11.9%	nt	15.8µM*
Cc1cc(Cl)ccc1C(=O)C1CCCN(C(=O)c2snnc2C)C1 (centres undefined)	?	5.8%	0.0%	5.4%	12.3	?
Cc1ccc(-c2noc(N=O)c2NO)cc1	20.6µM*	?	nt	-39.4%	-95.9*	23.1µM*
CCc1ccc(-c2cn3c(n2)sc2cc(C(=O)NCCc4ccc(OC)cc4OC)ccc23)cc1	23.1µM*	-15.9%	2.6%	-27.9%	nt	16.4µM*
CCOc1ccc(Br)cc1C1=CC(=O)C[C@H](c2ccc(OC)cc2)C1	4.61µM*	?	0.0%	-0.9%	68.5	2.91µM*
CCCC(=O)Nc1ccc(-c2cn3cccnc3n2)cc1	-4.1%	-18.7%	nt	-31.5%	-8.7	?
SMILES	TDP1 cell CPT	TGFb SMAD3 inh	TDP1 inh	HepG2 viability	IL-1B inflam inh	DT40 TDP1 no CPT
COc1cccc([C@@H]2Oc3ccc(OC)cc3C[C@H]2OC(=O)N[C@H]2CCCc3ccccc32)c1	nt	nt	5.6%	nt	nt	nt
CCOC(=O)CCc1c(C)nc2c(-c3ccccc3)c(C)[nH]n2c1=O	-27.2%	0.0%	0.6%	0.9%	nt	-26.3%
NC(=O)c1cccc(-c2ccnc3c2CC(C(=O)NCCc2ccccc2)O3)c1 (centres undefined)	14.6µM*	5.1%	nt	-0.8%	0.9	23.1µM*
CCOc1ccc(-n2c(SCC(=O)N3CCCCC3)nc3c([nH]c4ccccc43)c2=O)cc1	-29.6%	5.4%	6.6%	-2.4%	nt	?
Cc1ccc(CSc2nc3ccncc3[nH]2)cc1	?	-16.0%	5.9%	-89.7%	-16.7	14.6µM*
CCOc1ccccc1NC(=O)C1=C(C)Nc2ncnn2C1c1ccccn1 (centres undefined)	-1.1%	5.9%	3.0%	-8.4%	nt	0.2%
COc1cccc(-c2cc3nc(NCCN4CCCC4)n(C)c(=O)c3s2)c1	?	27.3%	nt	-16.8%	?	23.1µM*
CN(C(=O)c1cccc(NC(=O)C2CCCN(C(=O)OC(C)(C)C)C2)c1)C1CCC1 (centres undefined)	20.6µM*	-22.0%	0.4%	-3.7%	?	16.4µM*
O=C(N/N=C/c1ccc([N+](=O)[O-])o1)c1ccncc1	9.2µM*	?	0.0%	i	6.8	9.2µM*
C[C@H]1Cc2c(-c3ccccc3)nc3c(c2CO1)CN(C(=O)c1cccnc1)CC3	nt	nt	-0.5%[12.3 µM]	nt	nt	nt
CCOC(=O)c1cnc2ccc(C)cc2c1Nc1ccc(N2CCOCC2)cc1	?	-3.3%	10.3%	-3.9%	?	?
O=C1c2ccccc2NC(c2cccc(F)c2)N1Cc1ccccc1 (centres undefined)	-21.9%	-16.7%	nt	-49.1%	?	-16.3%
CCN(C(=O)COC(=O)C(c1ccccc1)c1ccccc1)c1c(N)n(Cc2ccccc2)c(=O)[nH]c1=O	?	?	nt	-11.4%	-4.6	?
